Compound activity as filed in PubChem.
KB-V1 cytotox: kills drug-selected multidrug resistant KB-V1 cells; 3.4% of 400,000 active; KB-V1 MDR cells viability, CellTiter-Glo, 72 h; Potency, µM (top dose mostly 46.1 µM), actives largely listed as cytotoxic; AID 1347076; also: % is scaled to controls: 0 for no effect and ±100 for the full control effect; nearly all actives have a fitted effect of over 60% in size
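Cytotoxicity toward P-gp-expressing KB-V1 cells was determined as loss of CellTiter-Glo luminescence after 72 h at 37 degrees C. Compounds were tested in quantitative HTS format across a concentration range, with curves fitted to normalized data.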
ATXN2 expr inh: ATXN2 expression inhibition; HEK-293 ATXN2-luciferase reporter, luminescence, 24 h; Potency, µM (doses to about 57 µM), inactives show top-dose activity change, negative = inhibition, usual class: inhibitors; 0.72% of 360,000 active; also: % is scaled to controls: 0 for no effect and ±100 for the full control effect; nearly all actives have a fitted effect of over 55% in size
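ATXN2-luciferase reporter cells (luciferase flanked by upstream and downstream ATXN2 gene portions) were treated 24 h at 37 °C with compounds at up to 57 uM. SteadyGlo luminescence gave expression; GF-AFC fluorescence gave viability.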
HT1080 IDH1KD tx: toxicity to HT-1080 IDH1 knockdown cells (counter line). 2% of 360,000 active. HT-1080 IDH1 knockdown viability, ATP luminescence, 48 h. AID 686971. Potency, µM (titrated, usually from 46.1 µM), inactives show at the highest dose activity, negative = toxicity, actives largely listed as cytotoxic;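 also: 0% = DMSO wells and -100% = cell-free medium wells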
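Using the IDH1-knockdown HT-1080 line run in the same batch and compound series as the NT line, viability after 48 h at 37 °C was determined by CellTiter-Glo luminescence and expressed as % activity.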
S2 tox: reduces viability in counter-screen for ATXN expression inhibitors | S2 cells (HEK-293 line with an ATXN2-luciferase reporter) viability, CellTiter-Fluor protease fluorescence, 24 h | Potency, µM (doses to about 56.7 µM), hits mostly cytotoxic | 0.49% of 400,000 active | AID 651635; also: nearly all actives have a fitted effect of over 40% in size
KB-3-1 tox: kills parental KB-3-1 adenocarcinoma cells; Potency, µM (highest dose often 46.1 µM), actives largely listed as cytotoxic; AID 1347075; 1.4% of 400,000 active; KB-3-1 viability, CellTiter-Glo ATP luminescence, 72 h; also: % is scaled to controls: 0 for no effect and ±100 for the full control effect; nearly all actives have a fitted effect of over 60% in size
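Parental KB-3-1 viability, qHTS format: 72 h compound exposure, 37 °C; CellTiter-Glo; media-only wells and DMSO plates as controls; concentration-effect fits on corrected data.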
HT1080-NT tox: kills 2HG-producing HT-1080-NT fibrosarcoma cells; 1.6% of 360,000 active; HT-1080-NT fibrosarcoma viability, CellTiter-Glo ATP luminescence, 48 h; Potency, µM (series often up to 46.1 µM), inactives show at the highest dose activity, negative = less viability, most hits filed as cytotoxic;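 also: NT is the 2HG producing partner of a matched IDH1 knockdown line; 0% = DMSO-treated cells and -100% = media-only wells without cells; nearly all actives have a fitted effect of over 55% in size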
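Luminescent CellTiter-Glo readout after 48 hours of compound exposure at 37 degrees C defined viability of HT-1080-NT cells. Activity was normalized to DMSO wells and cell-free media wells; concentration-response curves were fitted and assigned curve classes.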
* hit, by the source's call; i = inactive; ? = inconclusive; · = no result shown. The list is not random: actives were taken first. Their share in the collection is about 6.2%. Calls follow the shape of the dose curve; as a rule, active = well fitted curve in the direction sought with a large enough effect; inconclusive = small, poorly fitted or top-dose-only effect, or another doubt; inactive = no such curve, though single readings can be large; an effect the other way counts as inactive or inconclusive. Potency is read from the fitted curve at half-maximal effect.

SMILES | KB-V1 cytotox | ATXN2 expr inh | HT1080 IDH1KD tx | S2 tox | KB-3-1 tox | HT1080-NT tox
Nc1nn2cc(-c3ccccc3)nc2c2ccccc12 | 16.4µM* | 131.2% | ? | i | i | ?
CCOC(=O)c1c(C)oc2ncnc(N3CCN(c4ccccc4)CC3)c12 | ? | ? | · | ? | i | ·
O=C(Nc1nc(-c2ccc(Oc3ccccc3)cc2)cs1)C1=COCCO1 | 18.4µM* | -12.7% | ? | i | ? | 2.2%
CCn1c(CN2CCC(C)CC2)nc2cc(S(=O)(=O)N3CCCCC3)ccc21 | ? | · | 0.0% | ? | i | 0.6%
CN1C2CCC1/C(=C\c1ccc(F)cc1)C(=O)/C2=C/c1ccc(F)cc1 | 23.1µM* | -21.4% | 9.9% | i | ? | -1.8%
O=C(COc1ccccc1)Nc1ccc(C(=O)OCc2cc(=O)n3nc(C4CC4)sc3n2)cc1 | ? | 12.2% | · | i | i | ·
Cc1ccc(/C=C/C(=O)c2ccccc(=O)c2O)cc1C | 20.6µM* | ? | ? | ? | 9.2µM* | 18.4µM*
CCOC(=O)c1cc(C#N)c(SCc2ccc(C#N)cc2)nc1C | 2.31µM* | -6.0% | -16.6% | i | i | -1.3%
NC(Cc1ccccc1)c1csc(Nc2ccc(C(F)(F)F)cn2)n1 (stereo not given) | ? | ? | ? | i | ? | ?
Cc1c2ccccc2nc2c(F)c(NCCO)c(F)c(F)c12 | ? | 8.0% | -3.8% | i | i | -6.5%
CCOC(=O)C(=CNc1cc(C)nn1-c1ccccc1)C(=O)OCC | 4.61µM* | -33.3% | -25.3% | i | i | -14.6%
Cc1cccc(C)c1NC(=O)c1ccc2nc(CCc3ccccc3)oc2c1 | i | ? | · | ? | ? | ·
O=C(NCc1ccc(F)cc1)c1cnc(N2CCOCC2)c2ccccc12 | i | · | · | · | i | ·
O=C(Nc1ccc(Cl)c(Cl)c1)c1ccc(Cn2cc(Cl)cn2)cc1 | i | · | ? | ? | ? | ?
COc1ccc(-c2cc(C(=O)N3CCN(c4ccccn4)CC3)c3ccccc3n2)cc1 | i | -35.2% | ? | ? | i | ?
CCCCn1nnnc1C(c1ccccc1)N1CCN(CC)CC1 (stereo not given) | ? | -8.2% | 9.7% | i | i | 12.0%
O=c1cc(-c2ccc(O)c(O)c2)oc2ccc3ccccc3c12 | 18.4µM* | ? | -16.6% | i | i | -2.4%
Cc1ccc(CNC(=O)N2CCC(CN3CCC(C)CC3)CC2)cc1 | i | -3.6% | · | i | i | ·
CCN(CCCNC(=O)C1CCC(=O)N1Cc1ccc(C)cc1)c1cccc(C)c1 (stereo not given) | i | -9.2% | -1.8% | i | i | -3.8%
COc1ccc(/C(O)=C/C(=O)C(=O)Nc2c(C)n(C)n(-c3ccccc3)c2=O)cc1 | 16.4µM* | 3.2% | 0.0% | i | i | -24.0%
Cc1cc(C)c2c(=O)cc(C(=O)NCCc3ccc(S(N)(=O)=O)cc3)oc2c1 | ? | -10.5% | · | i | i | ·
Fc1c(F)c(F)c(N/N=C/c2c[nH]c3ccccc23)c(F)c1F | i | -22.9% | -19.6% | ? | ? | -3.1%
O=c1[nH]c(=O)n([C@H]2O[C@H](CO)[C@@H](O)[C@@H]2O)cc1/C=C\Br | · | -8.8% | · | i | · | ·
CCOC(=O)c1[nH]cnc1N=Nc1c(O)ccc2ccccc12 | ? | 11.2µM* | 6.51µM* | 10µM* | i | 5.8µM*
Cc1cccc(NC(=O)c2ccc(N(C)C3CCCCC3)c([N+](=O)[O-])c2)n1 | 2.59µM* | -31.1% | ? | i | ? | -23.3%
O=C1Cc2c([nH]c3ccc([N+](=O)[O-])cc23)-c2ccccc2N1 | ? | ? | 2.06µM* | ? | 0.82µM* | -9.6%
